Source: PubChem BioAssay
Entries with a potency or affinity are not part of this list. The source made the active and inactive calls. No rule for the calls is given here.

What was measured:
[1] = A549 cell cytotoxicity, dose response, cytotoxicity control, plate reader, cherry-pick, antagonist series (AID 743412)
[2] = HepG2 cell cytotoxicity, dose response, cytotoxicity control, plate reader, cherry-pick, antagonist series (AID 743416)

For `COCCn1c(C)cc(C(=O)CSc2nnnn2C2CCCC2)c1C`, the outcome [1] was “inactive” and the outcome [2] was “inactive”.

With `Cc1cc(C(=O)COC(=O)c2ccccc2O)c(C)n1CC1CCCO1` (stereo unspecified) the outcome [1] was “inactive” and the outcome [2] was “inactive”.

For `O=C(CN1C(=O)c2ccccc2S1(=O)=O)c1ccccc1F`, the outcome [1] was “inactive” and the outcome [2] was “inactive”.

With `CCn1c(C)cc(C(=O)CN2C(=O)c3ccccc3S2(=O)=O)c1C` the outcome [1] was “inactive” and the outcome [2] was “inactive”.

In the case of `Cc1c(NC(=O)c2cccc(NC(=O)COc3ccccc3C#N)c2)c(=O)n(-c2ccccc2)n1C`, the outcome [1] is reported as “inactive” and the outcome [2] is reported as “inactive”.

In the case of `COc1ccc(-c2nc(-c3cccs3)no2)cc1`, the outcome [1] is reported as “inactive” and the outcome [2] is reported as “inactive”.

With `O=C(Nc1ccc(Cl)c(S(=O)(=O)N2CCOCC2)c1)c1ccc2c(c1)OCCO2` the outcome [1] was “inactive” and the outcome [2] was “inactive”.

With `Nc1c(C(=O)Nc2cccc(C(=O)O)c2)sc2nc3c(cc12)CCCC3` the outcome [1] was “inactive” and the outcome [2] was “inactive”.
